Assay results from PubChem BioAssay (EPA / NIEHS).
Several values for one entry are separate records, joined by “and”; a condition that tells them apart may be missing. Equal values may be shown once. Records with an inconclusive call do not appear. Activity calls are given as the source filed them. How the source made its calls, unless noted: active means hit-call score of the fitted dose curve at least 0.9, where 1 is the maximum; inactive means score below 0.9.

Legend:
[1] = biological target: Estrogen-related receptor gamma (Homo sapiens) (UniProt P62508); experiment: ATG_ERRg_TRANS: Attagene TRANS-FACTORIAL HepG2 Assay for human Estrogen-Related Receptor gamma (ERRg) (AID 2282977; active means hit-call score of the fitted dose curve at least 0.9, where 1 is the maximum;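 further: hits increase reporter signal over DMSO so potencies reflect activators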); details: HepG2 Attagene TRANS reporter, ERRg transactivation
Sequence of Estrogen-related receptor gamma (Homo sapiens) (P62508 whole entry, looked up, the tested form may be a part): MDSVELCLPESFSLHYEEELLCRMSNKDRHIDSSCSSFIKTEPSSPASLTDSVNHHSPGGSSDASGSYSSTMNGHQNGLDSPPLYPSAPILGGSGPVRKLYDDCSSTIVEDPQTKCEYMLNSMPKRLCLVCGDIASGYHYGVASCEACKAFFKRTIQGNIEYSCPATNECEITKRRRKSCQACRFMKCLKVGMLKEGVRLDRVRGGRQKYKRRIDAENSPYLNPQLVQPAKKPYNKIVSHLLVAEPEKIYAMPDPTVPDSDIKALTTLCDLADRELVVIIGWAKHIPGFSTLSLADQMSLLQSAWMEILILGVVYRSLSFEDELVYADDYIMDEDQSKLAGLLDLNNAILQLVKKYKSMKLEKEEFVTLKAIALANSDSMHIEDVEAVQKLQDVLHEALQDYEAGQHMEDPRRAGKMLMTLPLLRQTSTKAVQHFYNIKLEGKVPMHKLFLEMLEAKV
Method in brief: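 HepG2 cells transiently transfected with multiplexed GAL4-UAS reporter units and chimeric NR-Gal4 constructs were exposed to test chemicals for 24 h. Reporter mRNA was measured by RT-PCR, 6-FAM primer extension, HpaI digestion and capillary electrophoresis; gain-of-signal versus DMSO.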

[2] = biological target: Glucocorticoid receptor (Homo sapiens) (UniProt P04150); experiment: ATG_GR_TRANS: Attagene TRANS-FACTORIAL HepG2 Assay for human Glucocorticoid Receptor (GR) (AID 2282978; active means hit-call score of the fitted dose curve at least 0.9, where 1 is the maximum;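 further: activators score as hits since higher reporter transcript over DMSO is fitted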); details: HepG2 Attagene TRANS GR reporter, mRNA transcription
Sequence of Glucocorticoid receptor (Homo sapiens) (P04150 whole entry, looked up): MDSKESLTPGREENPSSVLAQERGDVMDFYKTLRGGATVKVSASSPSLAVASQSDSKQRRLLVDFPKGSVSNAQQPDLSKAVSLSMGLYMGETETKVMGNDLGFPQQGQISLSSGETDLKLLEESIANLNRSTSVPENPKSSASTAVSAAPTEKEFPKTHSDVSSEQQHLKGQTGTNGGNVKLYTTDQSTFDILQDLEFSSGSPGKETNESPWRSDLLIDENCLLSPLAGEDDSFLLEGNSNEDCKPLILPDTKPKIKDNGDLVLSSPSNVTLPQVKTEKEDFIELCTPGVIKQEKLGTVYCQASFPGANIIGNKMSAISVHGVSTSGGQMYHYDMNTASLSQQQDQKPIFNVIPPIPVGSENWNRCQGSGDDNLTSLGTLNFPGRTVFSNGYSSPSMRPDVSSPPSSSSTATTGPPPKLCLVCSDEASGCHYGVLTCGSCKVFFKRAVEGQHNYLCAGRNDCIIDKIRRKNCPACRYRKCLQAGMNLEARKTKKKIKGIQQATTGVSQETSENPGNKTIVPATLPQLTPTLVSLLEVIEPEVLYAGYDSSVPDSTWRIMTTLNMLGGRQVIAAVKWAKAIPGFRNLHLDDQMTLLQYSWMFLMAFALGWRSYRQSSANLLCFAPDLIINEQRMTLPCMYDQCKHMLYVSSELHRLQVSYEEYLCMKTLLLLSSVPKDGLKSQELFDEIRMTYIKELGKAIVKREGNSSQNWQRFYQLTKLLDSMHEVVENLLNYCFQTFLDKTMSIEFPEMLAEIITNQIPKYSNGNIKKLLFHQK
Method in brief: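 After 24 h incubation with test chemical, transfected HepG2 cells were lysed for RNA; reporter cDNA was amplified, FAM-labelled, HpaI-digested and sized on a capillary analyser. Signal gain relative to DMSO was scored.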

[3] = biological target: Bile acid receptor (Homo sapiens) (UniProt Q96RI1); experiment: ATG_FXR_TRANS: Attagene TRANS-FACTORIAL HepG2 Assay for Farnesoid X Receptor (FXR) (AID 2282979; active means hit-call score of the fitted dose curve at least 0.9, where 1 is the maximum;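 further: hits raise reporter mRNA above DMSO so AC50 marks FXR activation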); details: HepG2 Attagene TRANS FXR-GAL4 reporter transcription
Method in brief: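 Chimeric FXR-GAL4 activity in transiently transfected human HepG2 liver cells is scored as induction of reporter mRNA after 24 h of dosing. Detection uses RT-PCR with fluorescent labelling and capillary electrophoresis, with DMSO serving as baseline.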

[4] = biological target: Oxysterols receptor LXR-beta (Homo sapiens) (UniProt P55055); experiment: ATG_LXRb_TRANS: Attagene TRANS-FACTORIAL HepG2 Assay for human Liver X Receptor beta (LXRb) (AID 2282981; active means hit-call score of the fitted dose curve at least 0.9, where 1 is the maximum); details: HepG2 Attagene TRANS GAL4-LXRb reporter, mRNA
Sequence of Oxysterols receptor LXR-beta (Homo sapiens) (P55055 whole entry, looked up, the tested form may be a part): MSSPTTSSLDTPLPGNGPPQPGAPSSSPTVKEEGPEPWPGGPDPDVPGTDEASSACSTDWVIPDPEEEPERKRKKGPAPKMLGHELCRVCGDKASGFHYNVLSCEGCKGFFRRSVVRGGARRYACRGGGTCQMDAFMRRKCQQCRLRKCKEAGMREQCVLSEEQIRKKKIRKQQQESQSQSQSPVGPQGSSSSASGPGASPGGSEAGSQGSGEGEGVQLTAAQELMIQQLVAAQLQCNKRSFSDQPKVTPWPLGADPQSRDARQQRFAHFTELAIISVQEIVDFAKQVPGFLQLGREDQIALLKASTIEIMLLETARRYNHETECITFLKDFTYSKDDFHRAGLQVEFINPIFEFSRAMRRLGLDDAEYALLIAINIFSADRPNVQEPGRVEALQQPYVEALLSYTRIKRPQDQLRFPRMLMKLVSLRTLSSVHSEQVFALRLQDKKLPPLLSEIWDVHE
Method in brief: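 HepG2 cells transiently transfected with multiple reporter transcription units carrying chimeric NR-Gal4 proteins acting on GAL4-UAS reporters; compound exposure 24 h. Reporter mRNA quantified by RT-PCR, 6-FAM labelling, HpaI digestion and capillary electrophoresis; gain of signal versus DMSO.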

[5] = biological target: Hepatocyte nuclear factor 4-alpha (Homo sapiens) (UniProt P41235); experiment: ATG_HNF4a_TRANS: Attagene TRANS-FACTORIAL HepG2 Assay for human Hepatocyte Nuclear Factor 4 alpha (HNF4a) (AID 2282982; active means hit-call score of the fitted dose curve at least 0.9, where 1 is the maximum); details: HepG2 HNF4a transactivation reporter, mRNA readout
Sequence of Hepatocyte nuclear factor 4-alpha (Homo sapiens) (P41235 whole entry, looked up, the tested form may be a part): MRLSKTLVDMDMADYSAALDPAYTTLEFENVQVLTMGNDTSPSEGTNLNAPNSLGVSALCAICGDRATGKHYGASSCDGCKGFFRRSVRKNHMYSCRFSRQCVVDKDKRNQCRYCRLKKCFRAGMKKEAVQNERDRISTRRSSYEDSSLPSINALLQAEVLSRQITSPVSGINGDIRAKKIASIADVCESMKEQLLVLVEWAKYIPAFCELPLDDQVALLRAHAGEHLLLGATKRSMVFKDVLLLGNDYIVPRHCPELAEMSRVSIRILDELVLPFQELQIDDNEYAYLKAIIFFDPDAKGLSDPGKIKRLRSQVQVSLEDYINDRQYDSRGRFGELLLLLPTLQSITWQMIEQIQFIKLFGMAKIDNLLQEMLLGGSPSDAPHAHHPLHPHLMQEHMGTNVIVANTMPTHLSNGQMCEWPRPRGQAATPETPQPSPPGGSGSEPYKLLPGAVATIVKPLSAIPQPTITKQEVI
Method in brief: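 HepG2 cells transiently transfected with multiplexed GAL4-UAS reporter units responsive to chimeric NR-GAL4 proteins; compound exposure 24 h. Reporter mRNA quantified by RT-PCR, 6-FAM labelling, HpaI digestion and capillary electrophoresis; gain of signal versus DMSO baseline.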

[6] = ATG_M_32_TRANS: Attagene TRANS-FACTORIAL HepG2 Assay for M32 Transcription Factor (Internal Marker) (AID 2282984; active means hit-call score of the fitted dose curve at least 0.9, where 1 is the maximum;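 further: transcript level of a background control reporter unit measured by RT-PCR and capillary electrophoresis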); details: HepG2 Attagene TRANS M32 internal marker reporter
Method in brief: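 HepG2 cells transiently transfected with multiple GAL4-UAS reporter transcription units, dosed for 24 hours; reporter mRNA quantified by RT-PCR, 6-FAM primer extension, HpaI digestion and capillary electrophoresis. Gain-of-signal fitted versus DMSO baseline; internal background-control marker.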

[7] = biological target: Transcriptional activator Myb (Homo sapiens) (UniProt P10242); experiment: ATG_Myb_CIS: Attagene CIS-FACTORIAL HepG2 Assay for human Myeloblastosis (Myb) Proto-Oncogene Transcription Factor (AID 2282986); details: HepG2 Attagene CIS-FACTORIAL Myb reporter transcription; actives raise or lower the signal
Sequence of Transcriptional activator Myb (Homo sapiens) (P10242 whole entry, looked up): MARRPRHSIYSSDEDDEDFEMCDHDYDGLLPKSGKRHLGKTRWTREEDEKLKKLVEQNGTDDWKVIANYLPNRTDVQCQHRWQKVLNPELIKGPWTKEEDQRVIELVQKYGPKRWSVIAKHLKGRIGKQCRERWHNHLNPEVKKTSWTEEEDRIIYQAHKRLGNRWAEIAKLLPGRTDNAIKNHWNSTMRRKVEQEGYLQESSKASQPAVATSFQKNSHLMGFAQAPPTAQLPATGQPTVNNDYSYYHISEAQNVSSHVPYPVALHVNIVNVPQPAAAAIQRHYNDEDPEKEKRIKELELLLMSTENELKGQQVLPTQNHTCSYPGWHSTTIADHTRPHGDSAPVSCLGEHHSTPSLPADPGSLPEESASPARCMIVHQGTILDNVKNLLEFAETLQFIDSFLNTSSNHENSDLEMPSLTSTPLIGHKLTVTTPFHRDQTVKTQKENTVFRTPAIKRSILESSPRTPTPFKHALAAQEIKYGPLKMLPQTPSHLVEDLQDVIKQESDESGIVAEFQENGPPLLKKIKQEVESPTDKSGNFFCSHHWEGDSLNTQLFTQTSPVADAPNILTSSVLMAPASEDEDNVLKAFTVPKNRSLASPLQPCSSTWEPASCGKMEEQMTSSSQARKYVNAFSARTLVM
Method in brief: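 After 24 h of compound dosing, total RNA from transfected HepG2 cells is reverse-transcribed and the reporter sequences amplified, labeled and separated by capillary electrophoresis. Values come from bidirectional fitting against DMSO.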

[8] = biological target: Nuclear respiratory factor 1 (Homo sapiens) (UniProt Q16656); experiment: ATG_NRF1_CIS: Attagene CIS-FACTORIAL HepG2 Assay for human Nuclear Respiratory Factor 1 (NRF1) Orphan Gene (AID 2282987); details: HepG2 NRF1 cis-element reporter, Attagene multiplex; actives raise or lower the signal
Sequence of Nuclear respiratory factor 1 (Homo sapiens) (Q16656 whole entry, looked up): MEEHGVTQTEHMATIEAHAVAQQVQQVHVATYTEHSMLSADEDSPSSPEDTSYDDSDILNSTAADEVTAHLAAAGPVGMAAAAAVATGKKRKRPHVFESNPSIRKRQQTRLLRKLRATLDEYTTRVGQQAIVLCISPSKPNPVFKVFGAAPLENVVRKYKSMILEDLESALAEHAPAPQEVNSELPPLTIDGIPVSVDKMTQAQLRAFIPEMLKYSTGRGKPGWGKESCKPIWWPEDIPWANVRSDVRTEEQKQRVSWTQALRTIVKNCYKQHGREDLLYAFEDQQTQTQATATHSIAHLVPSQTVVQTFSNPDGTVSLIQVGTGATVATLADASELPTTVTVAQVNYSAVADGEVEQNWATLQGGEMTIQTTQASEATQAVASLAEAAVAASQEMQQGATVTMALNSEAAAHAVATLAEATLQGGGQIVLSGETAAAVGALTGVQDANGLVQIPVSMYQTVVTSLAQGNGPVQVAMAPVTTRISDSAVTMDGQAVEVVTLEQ
Method in brief: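 Measured: fluorescent reporter-specific RT-PCR products from transfected HepG2 cells, separated by capillary electrophoresis. Exposure lasted 24 h. Analysis used bidirectional curve fitting with DMSO as negative control.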

[9] = ATG_NFI_CIS: Attagene CIS-FACTORIAL HepG2 Assay for human Nuclear Factor I (NFI) (AID 2282989); details: HepG2 cis-regulatory reporter, NFI response element transcription; actives raise or lower the signal
Method in brief: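 HepG2 cells transiently transfected with cis-element-driven multiplexed reporter transcription units, dosed for 24 h. Reporter mRNA quantified by RT-PCR, fluorescent labelling, HpaI digestion and capillary electrophoresis; bidirectional fit versus DMSO baseline.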

[10] = biological target: Myc proto-oncogene protein (Homo sapiens) (UniProt P01106); experiment: ATG_Myc_CIS: Attagene CIS-FACTORIAL HepG2 Assay for human Myelocytomatosis (Myc) Proto-Oncogene Transcription Factor (AID 2282990); details: HepG2, Attagene cis-reporter transcription factor activity; actives raise or lower the signal
Sequence of Myc proto-oncogene protein (Homo sapiens) (P01106 whole entry, looked up): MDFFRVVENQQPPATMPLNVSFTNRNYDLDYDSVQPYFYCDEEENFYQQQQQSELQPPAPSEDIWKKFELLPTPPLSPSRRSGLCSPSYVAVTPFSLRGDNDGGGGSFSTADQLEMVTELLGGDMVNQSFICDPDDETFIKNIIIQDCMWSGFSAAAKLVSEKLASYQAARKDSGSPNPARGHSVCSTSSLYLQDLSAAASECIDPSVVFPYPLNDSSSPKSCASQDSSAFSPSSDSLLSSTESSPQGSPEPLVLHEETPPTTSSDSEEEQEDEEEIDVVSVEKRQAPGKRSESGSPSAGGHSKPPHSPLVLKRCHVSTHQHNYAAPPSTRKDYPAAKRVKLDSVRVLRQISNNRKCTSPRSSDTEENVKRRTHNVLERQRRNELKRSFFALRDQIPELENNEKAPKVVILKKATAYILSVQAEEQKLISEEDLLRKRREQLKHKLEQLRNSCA
Method in brief: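 DMSO-normalised, bidirectionally fitted reporter mRNA signal. HepG2 cells transfected with cis reporter constructs, treated 24 h; transcripts detected by RT-PCR, 6-FAM primer extension and CE.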

[11] = ATG_NF_kB_CIS: Attagene CIS-FACTORIAL HepG2 Assay for human Nuclear Factor Kappa B (NF-kB) (AID 2282991); details: HepG2 Attagene cis-factorial NF-kB reporter mRNA; actives raise or lower the signal
Method in brief: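 Fluorescence of labelled RT-PCR products separated by capillary electrophoresis gives reporter mRNA levels from transfected HepG2 cells exposed 24 h; values are fitted in both directions relative to DMSO.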

[12] = ATG_NRF2_ARE_CIS: Attagene CIS-FACTORIAL HepG2 Assay for human Nuclear Factor Erythroid 2 Related Factor 2 (NFR2) response to Antioxidant Response Elements (ARE) (AID 2282992); details: HepG2 Attagene ARE/NRF2 reporter, transcription factor activity; actives raise or lower the signal
Method in brief: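 Cis-factorial assay: transfected HepG2 reporter library, 24 h dosing, mRNA readout via RT-PCR/CE; DMSO-referenced bidirectional analysis.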

[13] = ATG_Oct_MLP_CIS: Attagene CIS-FACTORIAL HepG2 Assay for human Octamer-Binding Transcription Factor (Oct) (AID 2282993); details: HepG2 Attagene cis-factorial Oct reporter, mRNA; actives raise or lower the signal
Method in brief: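 HepG2 cells transiently transfected with cis-promoter-driven multiplexed reporter transcription units, dosed for 24 h. Reporter mRNA quantified by RT-PCR, fluorescent labelling, HpaI digestion and capillary electrophoresis; bidirectional fits versus DMSO baseline.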

[14] = biological target: Cellular tumor antigen p53 (Homo sapiens) (UniProt P04637); experiment: ATG_p53_CIS: Attagene CIS-FACTORIAL HepG2 Assay for human p53 Transcription Factor (AID 2282994); details: HepG2 p53 cis-element reporter, Attagene mRNA; actives raise or lower the signal
Sequence of Cellular tumor antigen p53 (Homo sapiens) (P04637 whole entry, looked up): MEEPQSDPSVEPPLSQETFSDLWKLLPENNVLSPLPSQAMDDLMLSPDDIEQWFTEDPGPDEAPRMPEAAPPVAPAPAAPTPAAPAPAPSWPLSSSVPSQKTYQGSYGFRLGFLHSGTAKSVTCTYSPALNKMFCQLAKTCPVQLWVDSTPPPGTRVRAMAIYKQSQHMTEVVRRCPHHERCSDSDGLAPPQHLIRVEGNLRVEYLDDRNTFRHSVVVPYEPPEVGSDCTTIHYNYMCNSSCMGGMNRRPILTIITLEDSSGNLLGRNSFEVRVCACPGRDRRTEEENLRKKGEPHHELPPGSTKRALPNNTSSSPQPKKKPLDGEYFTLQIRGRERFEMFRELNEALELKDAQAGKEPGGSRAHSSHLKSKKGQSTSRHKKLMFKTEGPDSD
Method in brief: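 Using HepG2 hepatoma cells carrying cis-acting multiplexed reporters, mRNA induction is detected after a 24 h exposure. Gain- and loss-of-signal responses are fitted relative to DMSO-treated cells.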

[15] = BSK_3C_TissueFactor: BioMAP Diversity Plus: 3C Assay for Tissue Factor Biomarker Activity (AID 2282997); details: BioMAP 3C HUVEC, tissue factor biomarker readout; actives raise or lower the signal
Method in brief: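 Values derive from bidirectional curve fitting against DMSO of Tissue Factor ELISA signals, taken 24 h after dosing primary human umbilical vein endothelial cells.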

[16] = BSK_3C_uPAR: BioMAP Diversity Plus: 3C Assay for Urokinase-type plasminogen activator receptor (uPAR) Biomarker Activity (AID 2282998); details: BioMAP 3C HUVEC, uPAR biomarker ELISA; actives raise or lower the signal
Method in brief: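 Human umbilical vein endothelial primary cells were exposed to test chemical for 24 h. Cell-surface uPAR was then quantified by ELISA, and responses were fitted bidirectionally against DMSO as negative control and baseline.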

[17] = ATG_M_06_TRANS: Attagene TRANS-FACTORIAL HepG2 Assay for M06 Transcription Factor (Internal Marker) (AID 2282983; active means hit-call score of the fitted dose curve at least 0.9, where 1 is the maximum); details: HepG2 Attagene TRANS M06 internal marker reporter
Method in brief: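 Measured by capillary electrophoresis of fluorescently labelled RT-PCR products, this endpoint reflects reporter mRNA in HepG2 cells harbouring exogenous NR-GAL4 reporter constructs after 24 h exposure, with DMSO as baseline.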

[18] = biological target: Nuclear receptor subfamily 4 group A member 2 (Homo sapiens) (UniProt P43354); experiment: ATG_NURR1_TRANS: Attagene TRANS-FACTORIAL HepG2 Assay for human Nuclear Receptor Related Protein 1 (NURR1) (AID 2282985; active means hit-call score of the fitted dose curve at least 0.9, where 1 is the maximum); details: HepG2 Attagene TRANS reporter, mRNA readout
Sequence of Nuclear receptor subfamily 4 group A member 2 (Homo sapiens) (P43354 whole entry, looked up, the tested form may be a part): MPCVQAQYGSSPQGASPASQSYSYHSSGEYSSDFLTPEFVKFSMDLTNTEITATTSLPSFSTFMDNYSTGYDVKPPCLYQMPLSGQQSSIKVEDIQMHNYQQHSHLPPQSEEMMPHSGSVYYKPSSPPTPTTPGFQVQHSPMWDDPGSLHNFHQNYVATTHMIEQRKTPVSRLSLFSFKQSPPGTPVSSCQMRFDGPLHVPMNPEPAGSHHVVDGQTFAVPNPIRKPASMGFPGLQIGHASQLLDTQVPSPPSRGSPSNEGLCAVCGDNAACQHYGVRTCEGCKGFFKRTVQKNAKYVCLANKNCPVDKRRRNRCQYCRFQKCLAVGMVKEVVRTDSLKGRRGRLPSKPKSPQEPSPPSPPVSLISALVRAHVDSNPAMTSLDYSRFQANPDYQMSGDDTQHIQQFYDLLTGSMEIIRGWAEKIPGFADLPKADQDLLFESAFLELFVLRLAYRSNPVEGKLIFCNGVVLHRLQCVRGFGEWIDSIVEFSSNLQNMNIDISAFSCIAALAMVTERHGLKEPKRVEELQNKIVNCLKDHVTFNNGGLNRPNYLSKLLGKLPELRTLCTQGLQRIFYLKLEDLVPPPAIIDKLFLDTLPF
Method in brief: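 HepG2 cells transiently transfected with GAL4-UAS reporter units and chimeric NR-Gal4 constructs; chemical exposure 24 h. Reporter mRNA quantified by RT-PCR, fluorescent labelling and capillary electrophoresis; gain of signal fitted relative to DMSO baseline.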

[19] = BSK_3C_VCAM1: BioMAP Diversity Plus: 3C Assay for Vascular cell adhesion molecule 1 (VCAM1) Biomarker Activity (AID 2282999); details: BioMAP 3C HUVEC, VCAM1 ELISA, cytokine-stimulated; actives raise or lower the signal
Method in brief: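 Human umbilical vein endothelial cells were dosed with compound for 24 h, after which cell-surface VCAM-1 was quantified by ELISA. Bidirectional curve fitting used DMSO as negative control and activity baseline.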

Measured: AC50

N#CC(CCc1ccc(Cl)cc1)(Cn1cncn1)c1ccccc1 (stereo unspecified)
active: [12] 10.3 µM
not listed: [17] | [18] | [19]
inactive: all other assays above

COC(=O)C(C)Oc1ccc(Oc2ccc(Cl)cc2Cl)cc1 (stereo unspecified)
active: [16] 25.7 µM and 20 µM and 13.3 µM
inactive: all other assays above

CC(Oc1ccc(Cl)cc1Cl)C(=O)O (stereo unspecified)
not listed: [1] | [3] | [6] | [17] | [18] | [19]
inactive: all other assays above

CCOc1cc(Oc2ccc(C(F)(F)F)cc2Cl)ccc1[N+](=O)[O-]
active: [10] 30.3 µM | [12] 13.7 µM | [13] 13.7 µM
inactive: [17] | [7] | [8] | [9] | [11] | [14] | [15] | [16]

Cc1cc(Cl)ccc1OCC(=O)O
not listed: [1] | [3] | [11] | [19]
inactive: all other assays above

COc1cnc(OC)n2nc(NS(=O)(=O)c3c(OCC(F)F)cccc3C(F)(F)F)nc12
not listed: [1] | [3] | [6] | [11] | [19]
inactive: all other assays above

COP(=S)(OC)Oc1nc(Cl)c(Cl)cc1Cl
active: [12] 26.2 µM
not listed: [2] | [3] | [5] | [6] | [11] | [19]
inactive: all other assays above
